In PubChem BioAssay (NCATS):
Results filed as inconclusive are left out. Calls of active or inactive are those of the source. Calls follow the shape of the dose curve; as a rule, active = well fitted curve in the direction sought with a large enough effect; inconclusive = small, poorly fitted or top-dose-only effect, or another doubt; inactive = no such curve, though single readings can be large; an effect the other way counts as inactive or inconclusive.

How the values were obtained:
[1] = biological target: Cellular tumor antigen p53 (Homo sapiens) (UniProt P04637); assay: Primary qHTS for small molecule compounds that upregulate eGFP-tagged delta133p53alpha (in N-terminal) cells. (AID 2060322); details: NCI-H358 eGFP-delta133p53alpha fluorescence, 24 h; activation: hits give high values;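 also: series mostly up to about 56 µM; 0% = DMSO vehicle and 100% = reference activator; nearly all actives have a fitted effect of over 75% in size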
Cellular tumor antigen p53 (Homo sapiens), sequence (P04637 whole entry, looked up): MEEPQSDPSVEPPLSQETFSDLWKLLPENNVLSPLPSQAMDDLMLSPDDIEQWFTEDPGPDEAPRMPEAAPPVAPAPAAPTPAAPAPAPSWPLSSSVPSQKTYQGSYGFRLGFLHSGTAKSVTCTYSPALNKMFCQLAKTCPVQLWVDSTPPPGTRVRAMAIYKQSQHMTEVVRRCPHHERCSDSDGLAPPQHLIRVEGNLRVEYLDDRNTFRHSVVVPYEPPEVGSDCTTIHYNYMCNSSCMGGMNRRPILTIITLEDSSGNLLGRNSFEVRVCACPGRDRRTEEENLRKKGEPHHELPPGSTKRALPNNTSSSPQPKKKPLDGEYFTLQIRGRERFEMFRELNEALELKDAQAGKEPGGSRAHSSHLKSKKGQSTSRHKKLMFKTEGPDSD
Outline: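 NCI-H358 cells pre-induced 24 h with 10 ng/ml doxycycline to express N-terminal eGFP-delta133p53alpha, then dosed 24 h at 37C without doxycycline; fixed, Hoechst-stained, GFP intensity by laser scanning cytometry, normalized to DMSO (0%) and 57.5 uM 5-azacytidine (100%).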

[2] = biological target: Aldehyde dehydrogenase, mitochondrial (Homo sapiens) (UniProt P05091); assay: qHTS for Inhibitors of the Aldehyde Dehydrogenase Family (ALDH2) Primary screen (AID 2061308);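 also: plate controls were vehicle for no effect and reference inhibitor for full effect; nearly all actives have a fitted effect of over 55% in size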
[3] = biological target: Retinaldehyde dehydrogenase 3 (Homo sapiens) (UniProt P47895); assay: qHTS for Inhibitors of the Aldehyde Dehydrogenase Family (ALDH1A3) Primary screen (AID 2061315);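 also: plate controls were DMSO vehicle for no effect and reference inhibitor for full effect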

CC1CCCC(SCC(O)C(=O)O)CC(=O)c2c(O)cc(O)cc2CC(=O)O1 (stereo unspecified)
inactive: activation [1] -1.53% | Potency [2] | Potency [3]

CC1=CC(=O)[C@H]2C(C)(C)CCC[C@]2(C)[C@@]1(O)CO
inactive: activation [1] -29% | Potency [2] | Potency [3]

Nc1c(Br)cc(Br)cc1CNC1CCC(O)CC1 (stereo unspecified)
inactive: activation [1] 29.7% | Potency [2] | Potency [3]

COC(=O)[C@@H](O)[C@H]1[C@@]2(C)CC3(O)[C@@H](C(=O)[C@H]2O)[C@]24O[C@]25CC(=O)O[C@@H](c2ccoc2)[C@]5(C)CCC4[C@]13C (stereo partly specified)
inactive: activation [1] -13% | Potency [2] | Potency [3]

CC(C)n1cnc2c(-c3cnc(N)nc3)nc(N3CCOCC3)nc21
inactive: activation [1] 15.7% | Potency [2] | Potency [3]

C[C@@H]1O[C@@H](O[C@@H]2CO[C@@H](O[C@H]3CC[C@@]4(C)C(CC[C@]5(C)C4CC=C4[C@@H]6CC(C)(C)CC[C@]6(C(=O)O[C@@H]6O[C@H](CO)[C@@H](O)[C@H](O)[C@H]6O)CC[C@]45C)[C@]3(C)CO)[C@H](O)[C@H]2O[C@@H]2O[C@H](CO)[C@@H](O)[C@H](O)[C@H]2O)[C@H](O)[C@H](O)[C@H]1O (stereo partly specified)
inactive: activation [1] -16.1% | Potency [2] | Potency [3]

Cn1c(=O)n(-c2ccc(C(C)(C)C#N)cc2)c2c3cc(C#Cc4cccnc4)ccc3ncc21
inactive: activation [1] 26.8% | Potency [2] | Potency [3]

COc1ccc(C2=CC(=O)OC2Cc2ccc(O)cc2)c(O)c1 (stereo unspecified)
inactive: activation [1] -20.6% | Potency [2] | Potency [3]

Cc1occc(=O)c1O[C@@H]1O[C@H](CO)[C@@H](O)[C@H](O)[C@H]1O
inactive: activation [1] 11.6% | Potency [2] | Potency [3]

CC1=C2CC3OC3(C)CCC3OC3(C)CC2OC1=O (stereo unspecified)
inactive: activation [1] 9.82% | Potency [2] | Potency [3]

CC(=O)[C@@H]1CC[C@]2(C(=O)O)CC[C@]3(C)C(CCC4[C@@]5(C)CC[C@H](O)C(C)(C)C5CC[C@]43C)C12 (stereo partly specified)
inactive: activation [1] 8.4% | Potency [2] | Potency [3]

C=C1CC[C@@H]2[C@](C)(CO)[C@H](O)CC[C@@]2(C)[C@@H]1C/C=C1/C(=O)OCC1OC(=O)/C(=C/CO)C(O)C[C@@H]1C(=C)CC[C@@H]2[C@](C)(CO)[C@H](O)CC[C@]21C (stereo partly specified)
inactive: activation [1] 13% | Potency [2] | Potency [3]

CC1(C)CCCC2(C)C=C(C(=O)O)C(O)CC12 (stereo unspecified)
inactive: activation [1] -19.1% | Potency [2] | Potency [3]

CC1OC(OC2C(OC3C(O[C@H]4CC[C@@]5(C)C(CC[C@]6(C)C5C(=O)CC5=C7CC(C)(C)CC(O)[C@]7(C)CC[C@]56C)C4(C)C)OC(C(=O)O)C(O)C3O)OCC(O)C2O)C(O)C(O)C1O (stereo partly specified)
inactive: activation [1] -11.5% | Potency [2] | Potency [3]

CCOc1ccc2nc(SCCN3CCOCC3)[nH]c2c1
inactive: activation [1] -7.64% | Potency [2] | Potency [3]

CC(=O)OC12CC(C)C(OC(=O)c3ccccc3)C1/C=C(/C)C(OC(=O)c1ccccc1)CC(=O)C(C)(C)/C=C/C(C)C2=O (stereo unspecified)
inactive: activation [1] -7.14% | Potency [2] | Potency [3]

O=C(/C=C/c1ccccc1)OC[C@]12O[C@H]1[C@@H](O)[C@@H]1C=CO[C@@H](O[C@@H]3O[C@H](CO)[C@@H](O)[C@H](O)[C@H]3O)[C@@H]12
inactive: activation [1] 7.14% | Potency [2] | Potency [3]

CC1(O)CCCC2(C)C1CCC13CC(CO)C(CCC12)C3 (stereo unspecified)
inactive: activation [1] 0% | Potency [2] | Potency [3]

CC1=C2C3OC(=O)C(C)C3(O)CCC2(C)CCC1 (stereo unspecified)
inactive: activation [1] 2.68% | Potency [2] | Potency [3]

CC(C)=CCC(O)[C@](C)(O)C1[C@H](O)C[C@@]2(C)C3CC=C4C(C[C@H](O)[C@@H](O[C@@H]5O[C@H](CO)[C@@H](O)[C@H](O)[C@H]5O)C4(C)C)[C@]3(C)C(=O)C[C@]12C (stereo partly specified)
inactive: activation [1] 10.7% | Potency [2] | Potency [3]

C/C=C(\C)C(=O)OC[C@H]1O[C@@H](O[C@H]2[C@@H](O[C@H]3O[C@H](CO)[C@@H](O)[C@H](O)[C@H]3O[C@@H]3O[C@H](CO)[C@@H](O)[C@H](O)[C@H]3O)O[C@H](COC(=O)/C(C)=C/C)[C@@H](O)[C@@H]2O)[C@H](O)[C@@H](O)[C@@H]1O
inactive: activation [1] -8.4% | Potency [2] | Potency [3]

COC(=O)CC[C@@H](C)[C@H]1CC[C@H]2[C@@H]3CC(=O)[C@H]4C[C@H](OC(C)=O)CC[C@]4(C)[C@H]3CC[C@]12C
inactive: activation [1] -4.33% | Potency [2] | Potency [3]
